# Measles CPE: protection of cells from measles virus | protection (pct of control), % at 4 µM | Measles virus-infected cells, CPE protection, absorbance | actives 1.5% (n = 140,000) | AID 841; in the data active = protection mostly above about 24%, no sharp cut-off; inactive = mostly below about 26%
# sEH inh: inhibitors of human soluble epoxide hydrolase. P34913. recombinant human sEH enzymatic activity assay. inhibition, % at 2 µM. actives 0.34% (n = 91,000); in the data active = inhibition above about 80%
# Target sequence (P34913 whole entry, looked up): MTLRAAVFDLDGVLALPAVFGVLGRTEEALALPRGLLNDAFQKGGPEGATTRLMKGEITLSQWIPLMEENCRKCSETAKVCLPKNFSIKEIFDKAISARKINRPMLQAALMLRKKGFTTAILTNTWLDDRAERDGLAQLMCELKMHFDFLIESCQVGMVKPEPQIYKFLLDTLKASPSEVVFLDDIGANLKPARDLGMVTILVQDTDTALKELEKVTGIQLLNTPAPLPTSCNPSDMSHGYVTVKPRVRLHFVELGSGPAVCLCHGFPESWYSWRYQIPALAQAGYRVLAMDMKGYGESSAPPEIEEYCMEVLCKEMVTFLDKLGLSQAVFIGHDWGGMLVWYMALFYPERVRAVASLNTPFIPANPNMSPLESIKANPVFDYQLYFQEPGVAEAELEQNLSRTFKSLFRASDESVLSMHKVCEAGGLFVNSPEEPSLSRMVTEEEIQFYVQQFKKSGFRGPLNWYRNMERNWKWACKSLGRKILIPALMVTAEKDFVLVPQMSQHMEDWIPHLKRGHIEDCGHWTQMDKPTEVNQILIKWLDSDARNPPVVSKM
# MRP1 act: activators of MRP-1; AID 799; viability increase, % at 10 µM; H69AR cells + doxorubicin, viability rescue, CellTiter-Glo; actives 0.61% (n = 140,000);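 active = viability gain under doxorubicin at or above a set limit, the compound median plus 3 SD, cut at about 4.7% in these data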;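 note: MRP-1 overexpressing cells given doxorubicin 25 µM after compound pretreatment; 18-22 h compound pretreatment then 72 h with doxorubicin before readout; 0% = doxorubicin-only wells and 100% = vehicle-treated cells without doxorubicin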
# SDO1 yeast rescue: compounds rescuing growth of sdo1-depleted yeast, bone marrow failure model; S. cerevisiae sdo1-depleted JHY4D growth rescue, OD600 30 h; hits give high values; pdr5 snq2 efflux-pump mutant strain; z-score at 10 µM; actives 0.21% (n = 140,000);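 active = z-score above 3 at both the 24 hr and the 30 hr optical density reads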;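 note: z-score against mean and SD of all compound wells on the same plate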
# sEH activator: increases human soluble epoxide hydrolase activity | actives 0.04% (n = 91,000) | P34913 | AID 717 | activation, % at 2 µM | purified human sEH enzymatic activity, activator screen; in the data active = activation above about 37%
# MRP reversal: compounds reversing MRP-mediated drug resistance; H69AR cells + 2 uM doxorubicin, CellTiter-Glo, 72 h; differential viability (reversal), % at 10 µM; actives 0.04% (n = 85,000);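 active = viability drop by adding the cancer drug above about 55%, with treated viability meeting a 40% cutoff, limit read from the data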;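 note: viability without doxorubicin minus viability with 2 µM doxorubicin for each compound; larger differential means the compound sensitizes cells more to doxorubicin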
# Starred values were filed as active, the others as inactive; . = no result shown. This is a sample that favours compounds with a hit; in the whole collection about 2.5% have one here.
SMILES,Measles CPE,sEH inh,MRP1 act,SDO1 yeast rescue,sEH activator,MRP reversal
OC(COc1ccc(C2C=CCC2)cc1)CN1CCCCC1 (stereo not given),2.2,-0.3,-2.5,-0.32,-0.2,8.8
O=C(NNc1ccc([N+](=O)[O-])cc1)C1CC2CCCC(C1)C2=O (stereo not given),2.2,16.4,-0.7,0.2,-14.7,.
COc1ccc(C2NC(=S)NC3=C2CCc2cc(OC)ccc23)cc1 (stereo not given),2.6,4.3,-1.6,-1.72,-3.2,.
Cn1cc(Cl)c(C(=O)N/N=C/c2ccc(OS(=O)(=O)c3ccccc3)cc2)n1,12.8,11.3,-1.9,-0.47,-10.3,3.6
Cc1cc(NC(=O)c2ccc3nc(C)sc3c2)no1,59.6*,0.8,1.4,0.84,-1.1,-5.3
COc1cc(C2Nc3ccc4ncccc4c3C3=C2C(=O)CCC3)ccc1O (stereo not given),16.7,.,-6.2,0.81,.,-5.3
O=C1OC(Nc2ccccn2)c2ccccc21 (stereo not given),3.8,-3.9,32.0*,0.12,7.6,-16.6
CCS(=O)(=O)N1CCC(C(=O)NCc2cccnc2)CC1,5.5,.,-0.1,0.98,.,-1.7
CCCCCCCC(=O)OCC(O)CO (stereo not given),91.1*,.,-2.2,-0.61,.,5.6
CCC(=O)N/N=C/c1ccc(OS(=O)(=O)c2ccccc2)cc1,17.6*,.,-2.0,0.5,.,.
CN(C)c1ccc(NC(=O)Cn2cc3c(n2)CCCC3)cc1,6.2,.,-4.2,0.09,.,-23.4
O=C(c1ccc(S(=O)(=O)c2cccc(Cl)c2)c([N+](=O)[O-])c1)N1CCN(Cc2ccccc2)CC1,5.9,.,-5.2,-1.88,.,.
CC1(C)CC(=O)c2cnc(NC(=O)CSc3nc4ccccc4o3)nc2C1,17.2*,22.9,-1.2,-0.9,-18.8,9.5
CC(Oc1ccc(Cl)cc1Cl)C(=O)NC1CCSC1=O (stereo not given),17.6,-12.9,12.5*,-0.11,10.5,-8.7
Cc1nn(-c2ccccc2)c(N)c1Sc1ccccc1[N+](=O)[O-],46.0*,.,1.3,-0.88,.,.
COc1ccc(C2C3=C(CCCC3=O)Nc3nc(SCc4ccc(C(=O)O)cc4)nn32)cc1OC (stereo not given),31.4*,13.7,-0.7,0.74,-12.2,-1.1
CCC(Oc1ccccc1)C(=O)Nc1nnc(C(F)(F)F)s1 (stereo not given),13.1,6.7,10.1*,-0.75,-4.2,8.6
CC(C)(C)C(=O)COC(=O)c1ccc(O)cc1,54.9*,-5.0,-2.7,0.87,4.0,-9.6
CCn1c(C)nc2cc(-c3nnc(-c4c(-c5ccccc5)noc4C)o3)ccc21,50.2*,-12.1,-4.4,-2.35,12.6,12.8
O=C(O)c1ccccc1C(=O)NCc1cccnc1,32.2*,8.7,0.2,0.87,-9.1,0.5
O=C1CC(NC23CC4CC(CC(C4)C2)C3)C(=O)N1c1ccc2c(c1)OCO2 (stereo not given),31.5*,-3.9,-0.7,1.62,1.3,4.8
CCN1CCN(C(c2nnnn2Cc2ccc3c(c2)OCO3)C(C)C)CC1 (stereo not given),56.4*,16.3,2.6,-0.2,-12.7,6.4
Cc1c(C(=O)NCc2ccccc2)oc2ccc(S(=O)(=O)N3CCCC3)cc12,10.7,-6.4,0.1,0.18,8.2,-9.6
N#CCSCC(=O)Nc1ccc(F)cc1,53.7*,2.2,-0.7,0.85,-1.9,10.4
c1coc(-c2nn3c(Cn4nnc5ccccc54)nnc3s2)c1,7.5,-1.9,-1.4,0.29,4.9,.
SMILES,Measles CPE,sEH inh,MRP1 act,SDO1 yeast rescue,sEH activator,MRP reversal
CC1=CS/C(=C(/C#N)C(=O)N2CCCCC2)N1c1ccccc1,32.9*,-12.7,-1.4,-0.49,12.6,5.2
CCCCOc1ccc(C(=O)N/C(=C/C=C/c2ccccc2)C(=O)NCCCO)cc1,48.0*,.,0.7,0.81,.,.
CCN(CC)c1ccc(NC(=O)c2cccc(C)c2)cc1S(=O)(=O)Nc1ccccc1OC,10.3,.,-2.4,-0.61,.,.
O=C(Cc1c(F)cccc1Cl)NCCCn1ccnc1,44.8*,11.1,-4.2,0.86,-10.4,.
CC(C)c1nnc(SCC(=O)N2CCc3ccccc32)n1C,28.7*,-0.8,-2.9,0.62,3.3,6.2
Cc1ccccc1NC(=O)COc1nsnc1N1CCOCC1,12.2,-26.1,0.4,1.18,25.6,-4.2
O=C(NCc1cccnc1)c1ccccn1,12.8,3.4,-0.4,-0.44,-0.5,-7.0
COCCNC(=O)CN1CCC(NC(=O)Nc2ccc(C(F)(F)F)cc2)CC1,7.5,89.1*,3.7,0.99,-89.3,-2.2
O=[N+]([O-])c1cccc(/C=N\N2CCN(Cc3ccccc3Cl)CC2)c1,5.2,11.7,4.8*,-2.88,-8.8,12.9
Cc1ccn2c(C(=O)c3ccc(Cl)cc3)cnc2c1,18.6,-0.4,-1.5,-0.12,-2.4,0.7
CCc1noc(C)c1C(=O)Nc1ncc(C)s1,13.8,0.0,0.1,0.31,3.0,21.0
COc1ccc(/C=C/C(=O)NCCc2ccc(S(N)(=O)=O)cc2)cc1,56.1*,.,-2.8,0.5,.,.
O=C(CCC(=O)OCC(=O)c1ccc([N+](=O)[O-])cc1)NC1CCCCC1,2.4,.,-2.8,1.1,.,.
CCn1c(SCC(=O)N2CCCC2)nc2c(c1=O)SC(C)C2 (stereo not given),-0.6,.,-3.3,0.28,.,-4.2
COc1ccc(-c2cc(C(=O)O)[nH]n2)cc1OC,2.1,2.4,-1.9,0.1,0.0,3.6
COc1ccc([N+](=O)[O-])cc1NC(=O)CSc1ccccc1,66.2*,3.2,0.0,-1.1,-0.9,.
COc1ccc(-c2cnnc(N/N=C/c3ccc(OC)c(OC)c3)n2)cc1,5.7,.,-5.1,1.33,.,.
COc1cc(C2NC(=O)NC(C)=C2C(=O)OCc2ccccc2)ccc1O (stereo not given),16.4,.,-3.6,0.87,.,7.4
CCN(CC)c1ccc(NC(=O)c2ccccc2)cc1S(=O)(=O)Nc1ccccc1OC,44.7*,.,-3.1,-0.79,.,.
O=C(COC(=O)c1ccccc1Cl)NC(=O)NCc1ccccc1,68.3*,.,0.9,-0.74,.,.
CCCCN(CCCC)S(=O)(=O)c1ccc(NC(=O)Cc2cccs2)cc1,6.3,20.8,-4.1,-1.42,-19.2,0.2
Cc1nn(-c2ccccc2)c2nc(C(F)(F)F)[nH]c(=O)c12,40.9*,.,2.0,0.71,.,.
CCCSc1nc2c(c(=O)n1CC)SC(C)C2 (stereo not given),92.9*,6.0,-1.1,0.37,-2.6,18.3
COC(=O)c1cc2c(-c3ccccc3)cc3ccccn3c-2c1C(=O)OC,78.5*,7.2,-1.5,-1.68,-5.8,.
CCCn1nc2cc(C(=O)NCc3ccc(C)cc3)ccc2c1OCC,84.0*,10.9,-0.6,-0.12,-9.8,.
COc1ccc(C(=O)Nc2sc(C)c(-c3ccccc3)c2C#N)cc1OC,13.3,-1.2,0.2,-0.48,4.2,.
O=C(COC(=O)[C@H](Cc1ccccc1)NC(=O)c1ccco1)NCc1ccccc1,4.6,13.2,-0.5,-0.53,-12.5,.
Cc1ccc(OCC(=O)Nc2cccc(S(=O)(=O)N3CCCCC3)c2)c([N+](=O)[O-])n1,28.9*,.,-2.5,1.25,.,.
CCOC(=O)c1cnc(SCC(=O)Nc2ccc(NC(=O)CC)c(OC)c2)nc1N,3.7,2.0,-3.9,1.56,-2.0,-14.2
CS(=O)(=O)Nc1ccc2c(c1)C(=O)OC2,52.9*,-4.9,-2.3,0.56,2.6,-1.9

# High-throughput results from PubChem BioAssay.
